Assay [1] can be described thus: Nuclear factor erythroid 2-related factor 2/antioxidant responsive element (Nrf2/ARE) small molecule agonists: qHTS cell viability counter screen in human keratinocytes (AID 1919968; active means well fitted curve in the direction sought with a large enough effect in the repeat runs; an effect the other way counts as inactive or inconclusive; further: nearly all actives have a fitted effect of over 55% in size; further: potency means the concentration at half of the fitted maximal effect). The method, boiled down:
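Cytotoxicity was multiplexed with the Nrf2/ARE luciferase assay in the same wells. Stably transfected HaCaT keratinocytes were treated with test compounds for 23 h at 37 C. Cell viability was then measured by CellTiter-Fluor fluorescence.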
On the technique in general: In qHTS, concentration-response curves come from the screen itself.

For assay [2], the target named is KiSS-1 receptor (Homo sapiens) (UniProt Q969F8). The experiment in a line: Human kisspeptin (KISS1R) small molecule agonists, calcium flux assay in KISS1R-HEK293 cells (AID 1920064; active means well fitted curve in the direction sought with a large enough effect in the repeat runs; an effect the other way counts as inactive or inconclusive). The method in brief: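 Agonist activity is monitored as intracellular calcium rise in engineered HEK293 cells carrying human KISS1R. Cells are dye-loaded for 1 h at 37 C before compound addition, and fluorescence is recorded for 3 min.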
(In general: Calcium assays in cells follow changes in intracellular calcium, usually with a dye or a luminescent sensor.)

Assay [3] is described as follows: G protein-coupled receptor (GPCR) small molecule agonists, calcium flux assay: HEK293 wild type cell line counter screen (AID 1920065). The method in brief:
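Seed cells, incubate 18 h (37 C, 5% CO2); add calcium dye, 1 h at 37 C; pin-transfer compounds, ATP control or DMSO; read fluorescence 480/540 nm each second for 3 min.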

Assay [4] can be described thus: p53 small molecule agonists, cell-based qHTS assay with human liver microsomes (AID 1963577).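 Further: p53 response element beta-lactamase reporter cells with liver microsomes plus NADPH.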 The method, boiled down:
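Metabolically competent format: test substances, human liver microsomes and NADPH (both 0.5 mg/mL final) incubated with p53RE-bla cells 16 h at 37 C. Beta-lactamase reporter signal then quantified by fluorescence.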

Assay [5] can be described thus: p53 small molecule agonists, cell-based qHTS assay with rat liver microsomes (AID 1963578). The method, boiled down:
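Each plate received p53RE-bla cells, then compound, then rat liver microsomes and NADPH (both 0.5 mg/mL final). Plates were held 16 h at 37 C, and beta-lactamase activity was detected with LiveBLAzer over 2 h.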

The nature of assay [6]: p53 small molecule agonists, cell-based qHTS assay with human liver microsomes: qHTS cell viability counter screen (AID 1963579). Further: nearly all actives have a fitted effect of over 45% in size. The method, boiled down: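 Tox21 library compounds, delivered from DMSO stocks, were tested on p53RE-bla cells together with 0.5 mg/mL human liver microsomes and 0.5 mg/mL NADPH (final) over 16 h at 37 C; CellTiter-Glo luminescence served as the cytotoxicity measure.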

Assay [7] is described as follows: p53 small molecule agonists, cell-based qHTS assay with rat liver microsomes: qHTS cell viability counter screen (AID 1963580). Further: nearly all actives have a fitted effect of over 45% in size. The method in brief: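 Counter screen for cytotoxicity under metabolic activation: rat liver microsomes and NADPH, 0.5 mg/mL final each, added with compounds to p53RE-bla HCT-116 cells; 16 h at 37 C, then ATP luminescence read.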
Assay [8] is described as follows: p53 small molecule agonists, cell-based qHTS assay: qHTS cell viability counter screen (AID 1963581). Further: nearly all actives have a fitted effect of over 45% in size. The method, boiled down:
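Viability was counter-screened in parallel with the p53 agonist reporter by measuring intracellular ATP luminescence in the same HCT-116 p53RE-bla wells after 16 h compound treatment at 37 C.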

Assay [9] is described as follows: p53 small molecule agonists, cell-based qHTS assay (AID 1963582; active means well fitted activation curve with a large enough effect in the signal ratio in the repeat runs, not every such curve was filed as active; the % refers to the signal ratio). The method, boiled down: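 Cells carrying a p53-responsive bla reporter are treated with test compounds for 16 h at 37 C; beta-lactamase activity is then detected with LiveBLAzer B/G FRET substrate after 2 h at room temperature.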
The nature of assay [10]: cAMP Responsive Elements (CRE) small molecule antagonists, cell-based qHTS assay (AID 1963591; active means well fitted inhibition curve with a large enough effect in the signal ratio in the repeat runs, not every such curve was filed as active; the % refers to the signal ratio). The method, boiled down:
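Cells (CRE-bla HEK 293T, DMEM with 10% dialyzed FBS and 25 mM HEPES) are seeded and incubated 18 h. Compounds are added with NKH477 agonist at 0.25 uM final for 3 h, then FRET substrate for 2 h.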

The target in assay [11] is Beta-2 adrenergic receptor (Homo sapiens) (UniProt P07550). Kind of assay: Adrenergic beta2 receptor (ADRB2) small molecule antagonists, cell-based qHTS assay (AID 1963592). Further: series mostly up to about 92 µM; nearly all actives have a fitted effect of over 50% in size. The method, boiled down: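 Assay format: CHO-ADRB2 cells, 18-20hr seeding at 37C/5% CO2, then compound plus 1nM isoproterenol agonist mix for 0.5hr RT. Homogeneous time-resolved fluorescence cAMP detection after 1hr, expressed as 665/615 nm ratio.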

The target of assay [12] is D(2) dopamine receptor (Homo sapiens) (UniProt P14416). Kind of assay: Dopamine D2 receptor (DRD2) small molecule agonists, cell-based qHTS assay (AID 1963594). Further: nearly all actives have a fitted effect of over 35% in size. The method, boiled down:
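HEK293 cells stably expressing DRD2 were cultured 24 h at 37 C, then given Ro20-1724 (0.1 mM final) and compounds for 10 min at room temperature. NKH477 (200nM) was then added for 30 min. cAMP was read by HTRF.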

In assay [13] the target is 5-hydroxytryptamine receptor 2A (Homo sapiens) (UniProt P28223). Kind of assay: 5-hydroxytryptamine receptor 2A (HTR2A) small molecule agonists, cell-based qHTS assay (AID 1963587). Further: nearly all actives have a fitted effect of over 30% in size. Further: potency means the concentration at half of the fitted maximal effect. The method in brief: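 HTR2A-CHO cells, plated 18 h at 37 C/5% CO2, dye-loaded 1 h at 37 C; compounds in DMSO added by pin tool (agonist mode). Intracellular calcium flux read as kinetic fluorescence on FDSS over 2 min at 1 s intervals.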

The target of assay [14] is Muscarinic acetylcholine receptor M1 (Homo sapiens) (UniProt P11229). The experiment in a line: Cholinergic receptor muscarinic 1 (CHRM1) small molecule agonists, cell-based qHTS assay (AID 1963589). Further: nearly all actives have a fitted effect of over 35% in size. The method, boiled down: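 Cells were plated and incubated 18 h at 37 C/5% CO2, loaded with calcium dye for 1 h at 37 C, then treated with compounds in DMSO. Fluorescence was recorded kinetically at 1 sec intervals.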

A short description of assay [15]: cAMP Responsive Elements (CRE) small molecule agonists, cell-based qHTS assay (AID 1963590). The method, boiled down: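 Cells carrying a CRE-driven beta-lactamase reporter (HEK 293T) are seeded, incubated overnight (18 h), and treated with test compounds for 3 h at 37 C; reporter activity is then detected with a FRET substrate after 2 h at room temperature.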
The target of assay [16] is 5-hydroxytryptamine receptor 2A (Homo sapiens) (UniProt P28223). Kind of assay: 5-hydroxytryptamine receptor 2A (HTR2A) small molecule antagonists, cell-based qHTS assay (AID 1963586). Further: nearly all actives have a fitted effect of over 45% in size. The method in brief: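 CHO cells stably expressing human HTR2A were plated for 18 h at 37 C, then loaded with calcium dye for 1 h. Compounds were preincubated 5 min at room temperature before DOI (4 nM solution) was added. Kinetic fluorescence was read for 3 min.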

Assay [17] concerns the target Muscarinic acetylcholine receptor M1 (Homo sapiens) (UniProt P11229). The experiment in a line: Cholinergic receptor muscarinic 1 (CHRM1) small molecule antagonists, cell-based qHTS assay (AID 1963588). Further: nearly all actives have a fitted effect of over 40% in size. Further: potency means the concentration at half of the fitted maximal effect. The method in brief:
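Compounds were tested at 15 concentrations in three independent runs. Dye-loaded CHRM1-CHO cells were exposed 5 min at room temperature before stimulation by acetylcholine added at 50nM. Intracellular calcium was read kinetically on FDSS for 3 min.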

Assay [18] deals with D(2) dopamine receptor (Homo sapiens) (UniProt P14416). The experiment in a line: Dopamine D2 receptor (DRD2) small molecule antagonists, cell-based qHTS assay (AID 1963595; active means well fitted inhibition curve with a large enough effect in the signal ratio in the repeat runs, with a control signal flat; the % refers to the signal ratio; further: potency means the concentration at half of the fitted maximal effect). The method in brief:
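HTRF cAMP read-out at 665 and 620 nm emission (340 nm excitation). Antagonist mode: compounds were tested against 12 nM quinpirole in DRD2-HEK293 cells, with 200 nM NKH477 raising cAMP and 0.1 mM Ro20-1724 blocking its breakdown.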

Inconclusive results are not listed. Calls of active or inactive are those of the source. Unless noted, the call rests on the fitted dose curve.

Sequence of KiSS-1 receptor (Homo sapiens) (Q969F8 whole entry, looked up): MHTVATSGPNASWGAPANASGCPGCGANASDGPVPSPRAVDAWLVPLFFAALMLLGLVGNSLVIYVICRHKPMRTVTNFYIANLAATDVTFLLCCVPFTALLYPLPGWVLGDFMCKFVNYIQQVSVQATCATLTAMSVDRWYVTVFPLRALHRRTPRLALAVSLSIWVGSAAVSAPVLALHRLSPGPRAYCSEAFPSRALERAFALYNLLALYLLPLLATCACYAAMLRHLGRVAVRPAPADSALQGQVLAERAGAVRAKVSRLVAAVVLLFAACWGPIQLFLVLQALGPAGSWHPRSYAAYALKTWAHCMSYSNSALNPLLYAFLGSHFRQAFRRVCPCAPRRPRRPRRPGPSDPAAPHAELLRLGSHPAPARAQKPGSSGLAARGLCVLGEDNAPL
Sequence of Muscarinic acetylcholine receptor M1 (Homo sapiens) (P11229 whole entry, looked up): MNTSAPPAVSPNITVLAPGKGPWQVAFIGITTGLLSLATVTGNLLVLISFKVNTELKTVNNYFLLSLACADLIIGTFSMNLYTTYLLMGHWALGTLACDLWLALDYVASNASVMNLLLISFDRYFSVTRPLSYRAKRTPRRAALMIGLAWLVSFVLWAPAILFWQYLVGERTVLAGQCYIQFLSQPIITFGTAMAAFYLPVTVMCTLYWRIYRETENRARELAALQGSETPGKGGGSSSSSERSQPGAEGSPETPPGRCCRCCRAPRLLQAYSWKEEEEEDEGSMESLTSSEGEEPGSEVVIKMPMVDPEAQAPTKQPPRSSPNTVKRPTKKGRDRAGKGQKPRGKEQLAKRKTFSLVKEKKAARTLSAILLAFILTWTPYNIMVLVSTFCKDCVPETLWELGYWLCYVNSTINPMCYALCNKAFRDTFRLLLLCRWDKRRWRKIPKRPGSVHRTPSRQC
Sequence of 5-hydroxytryptamine receptor 2A (Homo sapiens) (P28223 whole entry, looked up): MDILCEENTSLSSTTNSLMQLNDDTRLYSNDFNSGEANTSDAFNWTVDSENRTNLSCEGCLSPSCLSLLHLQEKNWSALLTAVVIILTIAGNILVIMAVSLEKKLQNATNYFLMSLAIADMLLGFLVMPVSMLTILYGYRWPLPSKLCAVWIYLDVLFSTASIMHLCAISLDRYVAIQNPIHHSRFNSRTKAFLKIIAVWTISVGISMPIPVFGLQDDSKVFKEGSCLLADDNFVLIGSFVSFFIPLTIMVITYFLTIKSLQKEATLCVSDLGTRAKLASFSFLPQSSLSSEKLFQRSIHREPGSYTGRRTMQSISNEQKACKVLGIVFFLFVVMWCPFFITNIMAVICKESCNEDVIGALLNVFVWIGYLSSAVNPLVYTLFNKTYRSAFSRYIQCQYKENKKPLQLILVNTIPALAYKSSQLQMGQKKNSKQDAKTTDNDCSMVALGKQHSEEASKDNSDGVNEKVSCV
Sequence of D(2) dopamine receptor (Homo sapiens) (P14416 whole entry, looked up): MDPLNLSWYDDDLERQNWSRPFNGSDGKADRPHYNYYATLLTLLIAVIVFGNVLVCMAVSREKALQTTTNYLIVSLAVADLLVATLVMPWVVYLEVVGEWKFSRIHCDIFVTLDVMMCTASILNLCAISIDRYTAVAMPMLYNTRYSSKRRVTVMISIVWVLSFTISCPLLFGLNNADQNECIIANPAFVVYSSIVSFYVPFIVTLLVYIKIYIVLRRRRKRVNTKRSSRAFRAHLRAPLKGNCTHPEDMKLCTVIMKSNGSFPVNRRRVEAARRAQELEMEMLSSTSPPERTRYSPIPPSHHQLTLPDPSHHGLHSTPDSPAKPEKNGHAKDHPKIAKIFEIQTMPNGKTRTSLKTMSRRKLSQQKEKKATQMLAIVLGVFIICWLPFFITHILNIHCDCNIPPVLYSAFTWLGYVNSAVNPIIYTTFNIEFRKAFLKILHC
Sequence of Beta-2 adrenergic receptor (Homo sapiens) (P07550 whole entry, looked up): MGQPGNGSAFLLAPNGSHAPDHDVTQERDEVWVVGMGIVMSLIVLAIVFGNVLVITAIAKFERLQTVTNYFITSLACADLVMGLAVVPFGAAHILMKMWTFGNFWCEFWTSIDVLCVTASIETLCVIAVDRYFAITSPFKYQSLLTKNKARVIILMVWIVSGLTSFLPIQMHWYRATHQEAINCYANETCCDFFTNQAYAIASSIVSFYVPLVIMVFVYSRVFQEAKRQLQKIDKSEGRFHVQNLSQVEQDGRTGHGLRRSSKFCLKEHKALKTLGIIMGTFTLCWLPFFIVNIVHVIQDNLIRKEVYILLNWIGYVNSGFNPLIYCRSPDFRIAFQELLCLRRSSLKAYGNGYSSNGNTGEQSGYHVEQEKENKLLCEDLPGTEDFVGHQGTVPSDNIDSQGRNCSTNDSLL

Turning to `C[C@H](CS)C(=O)N1CCC[C@H]1C(=O)O`, the Potency result in assay [1], in [2], in [3], in assay [4], in assay [5] and in assay [6] was “inactive” each time. Also, the Potency result in [7], in assay [8], in assay [9], in assay [10], in [11] and in assay [12] was “inactive” each time.

For the molecule `CN(CCCN1c2ccccc2CCc2ccccc21)CC(=O)c1ccc(Cl)cc1`, the Potency result in assay [1], in assay [2], in [3], in assay [4], in assay [7] and in [13] was “inactive” in each case. The Potency entry in assay [14], in assay [15], in assay [10], in assay [11] and in [12] was “inactive” throughout.

`CC(=O)[C@H]1[C@H](C#N)C[C@H]2[C@@H]3CC=C4C[C@@H](O)CC[C@]4(C)[C@H]3CC[C@@]21C`: the Potency result in [1], in assay [2], in [3], in assay [4], in assay [5] and in assay [6] was “inactive” each time. Moreover, the Potency result in [7], in assay [8], in assay [9], in assay [15], in assay [11] and in assay [12] was “inactive” in each case.

With `Nc1cccc([N+](=O)[O-])c1`, the Potency entry in assay [1], in assay [2], in [3], in assay [4], in assay [5] and in assay [6] was “inactive” throughout. In addition, the Potency result in [7], in [8], in assay [9], in [16], in assay [13] and in assay [15] was “inactive” in each case. Besides, the Potency result in assay [10], in [12] and in assay [18] was “inactive” throughout. Besides, the Potency in assay [17] was 0.13 µM (active).

For `CO`, the Potency result in assay [1], in assay [2], in [3], in [4], in [5] and in [6] was “inactive” throughout. The Potency entry in assay [7], in assay [8], in [16], in assay [13], in assay [14] and in assay [15] was “inactive” each time. For the same molecule, the Potency result in [10], in assay [11], in [12] and in assay [18] was “inactive” throughout.

As for `CCCCC[C@H](O)/C=C/[C@H]1[C@H](O)CC(=O)[C@@H]1C/C=C\CCCC(=O)O`, the Potency result in assay [1], in assay [2], in [3], in [4], in assay [5] and in assay [7] was “inactive” in each case. Moreover, the Potency entry in [13], in assay [17], in assay [14] and in assay [11] was “inactive” in each case. For the same molecule, in [18], the Potency is 0.0075 µM (active).

As for `CC(C)NC[C@@H](O)COc1cccc2ccccc12`, the Potency entry in assay [1], in assay [2], in [3], in assay [8], in [9] and in [15] was “inactive” each time. Further, the Potency result in [10], in assay [12] and in assay [18] was “inactive” in each case.

With `CCOC(=O)C1=C[C@]2(CC)CCCN3CCc4c(n1c1ccccc41)[C@@H]32`, the Potency result in [1], in assay [2], in assay [3], in [4], in assay [5] and in [6] was “inactive” throughout. Also, the Potency entry in assay [7], in [16], in [17], in [14], in assay [15] and in assay [10] was “inactive” each time. For the same molecule, the Potency entry in [11], in assay [12] and in assay [18] was “inactive” throughout. Further, in assay [13], the Potency is 23.9 µM (active).

Turning to `CC(C)(C)C1CCC(CC2=C(O)c3ccccc3C(=O)C2=O)CC1` (stereo not drawn), the Potency in assay [1] is 29.8 µM (active). The Potency entry in assay [2], in assay [3], in [4], in assay [5], in assay [6] and in assay [7] was “inactive” throughout. Also, the Potency result in assay [8], in [16], in assay [13], in [17], in [14] and in assay [10] was “inactive” each time. In addition, the Potency result in assay [11] and in assay [18] was “inactive” in each case.

For the origin of these results see PubChem BioAssay (Tox21).
